The full list was thinned out, with hits kept by preference.
Pf Dd2 inh: qHTS Primary assay for Inhibitors of Plasmodium falciparum Dd2 growth in vitro. P. falciparum Dd2 growth, SYBR Green, 72 h. Potency, µM (series often up to 28.9 µM), without a hit: at the top dose activity, negative = inhibition, usual class: inhibitors. actives 4.3% (n = 120,000); active means well fitted inhibition curve with a large enough effect;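 further: plate controls were DMSO vehicle for no effect and reference drug for full effect; nearly all actives have a fitted effect of over 65% in size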
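Infected erythrocytes (Dd2, 0.3% parasitemia, 2.5% hematocrit final) are added to compound in RPMI-1640/Albumax II medium, grown 72 h at 37C in low oxygen, then lysed with saponin/Triton-X containing SYBR Green and read by fluorescence.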
Numbers without * were called inactive; i = inactive; [ ] = another dose, or the depositor's remark. Potency means the concentration at half of the fitted maximal effect.

SMILES | Pf Dd2 inh
O=C1COc2ccc(-c3ccsc3)nc2CN1Cc1ccccc1 | -5%[44.1 µM]
COC[C@@H]1CN(S(=O)(=O)c2cc(F)cc(F)c2)C[C@H]1C(N)=O | -4%
O=C(NCc1ccc(F)cc1)c1nc(-c2cccc(F)c2)c2cnccn12 | 2.5µM*
C[C@]1(CO)[C@H]2Cc3sc(NC(=O)c4ccc(F)cc4)nc3[C@@H](CC(=O)N3CCOCC3)[C@]2(C)CC[C@H]1O | 10µM*
CCc1cccc(NC(=O)CN2CCCN(Cc3cccc(C)c3)S2(=O)=O)c1 | 28%
COCC(=O)Nc1ccc(-c2noc([C@@H]3CCCN3Cc3cccnc3)n2)cn1 | 8.9µM*
CN(C)c1cccc(C(=O)NC2CCN(c3cc(-c4ccc(Cl)cc4)[nH]n3)C2)c1 (stereo not drawn) | 7.9µM*
CCNC(=O)c1cccnc1OC1CCN(C(=O)c2ccccc2Cl)C1 (stereo not drawn) | -3%
O=C(CC1CCCN(c2cnn(CC3CC3)c(=O)c2)C1)NCc1ccncc1 (stereo not drawn) | 12%
O=C(Nc1ccc2c(c1)OCCO2)N1CCCCCC1CN1CCOCC1 (stereo not drawn) | i
Cc1ccc([S+](=O)([O-])N2CCC(N3CCCCCC3=O)CC2)cc1 | 1%
Cn1cc(CN2C[C@H](C(=O)Nc3cccc(F)c3)C[C@H]2c2cccc(C(F)(F)F)c2)cn1 | -11%
CCOC(=O)c1c(NC(=O)/C=C/c2ccc(OC)c(OC)c2)sc(C(C)=O)c1C | 40%
O=C(Nc1cccc(F)c1)N1CCC(O)(c2csc(CN3CCc4ccccc4C3)n2)CC1 | -3%
COCCN1C(=O)c2cccn2CC1CNC(=O)c1cccc(C)c1 (stereo not drawn) | -5%
COC(=O)[C@@H](C)NC(=O)[C@H]1CN(C(=O)c2cccnc2)CCN1C(C)=O | 12%[44.1 µM]
Cc1nc(C)c(C(=O)N2CCC(N3C[C@H](O)C[C@H]3C(=O)NC3CCCCC3)CC2)s1 | i
Cc1cc(C)cc(C(=O)NCCn2ccn3nc(-c4ccc(F)cc4)cc3c2=O)c1 | i
Cc1ccc(S(=O)(=O)NC[C@H]2OC[C@@H](NC3CCNCC3)[C@@H]2O)cc1 | 25%
CCc1cccc(-n2nnnc2N2CCN(C(=O)Nc3ccc(C)c(Cl)c3)CC2)c1 | -23%
CN(C)Cc1ccc(-c2cc(-c3cn[nH]c3)c3cncn3c2)cc1 | 11%[44.1 µM]
CCCS(=O)(=O)N1CCN(C2CCN(CCOC)C2=O)CC1 (stereo not drawn) | 16%
CC(C)Cc1noc(CN(C)C(=O)c2cc(C(C)C)n3ncnc3n2)n1 | -4%
COc1ccc(-c2cc3ccc(O)c(CN4CCC(C)CC4)c3oc2=O)cc1 | 2.2µM*
CC(C)S(=O)(=O)N1CC(N(C)Cc2cccnc2)C1 | 3%
SMILES | Pf Dd2 inh
COCCN1C(=O)[C@@H]2C[C@@H](CN2C(C)C)Oc2ccccc21 | -34%[44.1 µM]
CCCc1nnc(NC(=O)C2CC(=O)N(c3n[nH]c4ccccc34)C2)s1 (stereo not drawn) | -13%
CCN1CCN(C(=O)Cn2ncc3c4ccccc4n(Cc4ccccc4F)c3c2=O)CC1 | 11µM*
CCOc1ccc(C(O)Cn2ccn3nc(-c4ccccc4C)cc3c2=O)cc1 (stereo not drawn) | 13µM*
c1cc(-c2nc(CC3CCCNC3)no2)ccn1 (stereo not drawn) | 43%
COc1ccccc1CCC(=O)N1CCCC(c2[nH]ccc2C(N)=O)C1 (stereo not drawn) | -12%
Cc1c2cnn(-c3ccccc3)c(=O)c2c(C)n1CC(=O)N1CCN(c2cccc(Cl)c2)CC1 | 25%
CC1(C)[C@H]2CC[C@@H](CNC(=O)c3ccccc3)[C@@H]1C2 | -12%[44.1 µM]
CCOc1ccc(S(=O)(=O)N2CCN(C3(CC)CCN(S(C)(=O)=O)C3)CC2)cc1 (stereo not drawn) | i
CC(C)C(=O)Nc1ccc(C2(C(=O)N(C)C)CCC2)cc1 | 5%
Cc1ccc(C(=O)CSc2nc3cc(C(=O)NC4CCCC4)ccc3c(=O)n2CC2CCCO2)cc1 (stereo not drawn) | -17%
COc1ccc(-c2nc3cc(C)ccc3cc2CN2CCCC(O)C2)cc1OC (stereo not drawn) | -19%
Cc1[nH]ncc1CNC(=O)C1CCCN(Cc2ccncc2)CCC(=O)NCC1 (stereo not drawn) | -9%
COC[C@@H]1CN(Cc2ccc(F)cc2F)C[C@H]1C(=O)NC1CC1 | -29%
COc1cccc(CNC(=O)C2Cn3cccc3C(=O)N2Cc2ccccc2)c1 (stereo not drawn) | -18%
CCOC(=O)c1c(NC(=O)COc2ccc(Br)cc2)sc(C(C)=O)c1C | i
COc1ccc(CCNC(=O)CN2C(=O)C(c3ccccc3)=NC23CCCCC3)cc1OC | i
CC(=O)Nc1ccc(NC(=O)Cn2ccn3nc(-c4ccc(F)cc4)c(CO)c3c2=O)cc1 | 11%
COCCn1c(C(=O)OC)c(NC(=O)Cc2ccccc2)c2cc(NC3CCCCC3)cnc21 | -13%
COCCN1C(=O)c2ccccc2C(C(=O)Nc2cc(C)ccn2)C12CCCCC2 (stereo not drawn) | 13µM*
O=C(NCC1CCCO1)C1CCN(C(=O)c2ncn3c2COC(c2ccc(F)cc2)C3)CC1 (stereo not drawn) | i
O=C(Cn1c(=O)n(-c2ccccc2)c(=O)c2ccc(C(=O)NCc3ccc4c(c3)OCO4)cc21)Nc1ccc(Br)cc1F | 8.9µM*
CCSc1ncc(-c2c(-c3ccccc3)ncn2CC[C@@H](C)CO)cn1 | -26%
COC(=O)c1ccc2nc(C[C@@H]3C[C@@H](C(C)C)[C@H](CNC(=O)N4CCOCC4)C=C3C)[nH]c2c1 | 13µM*
Cc1nc(CCNC(=O)C2CCCC2)no1 | -7%
SMILES | Pf Dd2 inh
CN1C[C@H](O)C[C@H]1c1nnc2n1CCN(C(=O)c1cccs1)CC2 | 9%
CS(=O)(=O)N1CCC(Cc2ccc(C(N)=O)cc2)CC1 | 15%
c1cc(N2CCOCC2)ncc1-c1noc([C@@H]2CCCN2)n1 | i
O=C(NC1CCCCC1)[C@@H]1C[C@@H](O)CN1C1CCN(C(=O)c2nccc3ccccc23)CC1 | -25%
COC[C@@H]1CN(C(=O)Cn2ccc(C)n2)C[C@H]1c1ccccn1 | 9%
CCN(CC)c1cc(CCC(=O)N2CCN(c3cccc(OC)c3)CC2)ccn1 | i
COc1ccc2c(c1)CCc1sc(NC(=O)c3cccc(Br)c3)nc1-2 | -16%
CCOc1ccc(CCNC(=O)c2cc3c(=O)n(CC)c4ccccc4c3s2)cc1OCC | 11%
Cc1ccc(-n2nc3n(c2=O)CCN(C(=O)Nc2ccccc2)C3)cc1 | -8%[44.1 µM]
CCn1cc(CNC(=O)c2ccc(OC3CCN(S(=O)(=O)N(C)C)CC3)cc2)cn1 | -25%
Cc1ccc(C(=O)Nc2nc3n(n2)C(c2ccccc2)C=C(c2ccccc2)N3)cc1 (stereo not drawn) | 11µM*
CNC(=O)N1CCC(C2CCN(C(=O)c3cnccc3C)C2)CC1 (stereo not drawn) | 8%
Cc1ccc(O)c(NC(=O)c2noc3c2CCCCC3)c1 | 4.5µM*
CC(=O)Nc1ccc(OCC(=O)N2CCC(C)CC2)nc1 | 35%
CC(C)c1nnc(C2CN(C(=O)c3cnccn3)CC23CCOCC3)o1 (stereo not drawn) | -21%
Cn1cc(-c2ccc(O)c(F)c2)c2nc(COc3ccc(Cl)cc3)cn2c1=O | 10µM*
COc1ccc(OCC(=O)NCC(c2ccc(OC)cc2)N2CCCCC2)cc1 (stereo not drawn) | 8.9µM*
COc1ccc(CNc2oc(COc3cccc(C)c3)nc2C#N)cc1 | 0%
COc1ccc(C(CC(=O)N(C)Cc2cnc3ccccn23)c2ccccc2)cc1 (stereo not drawn) | -12%
COc1ccc(NC(=O)Cn2c(C)cc3nc4n(c(=O)c32)CCCCC4)cc1OC | -6%
Cc1noc([C@H]2CCN(C(=O)Nc3ccc4c(c3)OCCO4)C[C@H]2NC(=O)C2CC2)n1 | 2%

From PubChem
